From PubChem
NR5A2 inv ag – LRH-1 (NR5A2) inverse agonists, primary screen, cell-based, luminescence, HEK293T, StAR-luciferase reporter. Nuclear receptor subfamily 5 group A member 2 (Homo sapiens), O00482. LRH-1 transfected, 24 h. inhibition, % at 3.6 µM. hit rate 0.13% among 360,000. AID 602396, 2012;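 active means inhibition above the mean inhibition of all tested compounds plus 3 SD, cut at about 73% in these data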
Gli-Sufu block – Gli-Sufu pathway antagonists, primary screen, luciferase luminescence, Sufu-KO-LIGHT cells, uHTS; AID 588413, 2011; Sufu-KO-LIGHT fibroblasts, Gli luciferase reporter luminescence; inhibition, % at 5 µM; hit rate 0.74% among 340,000;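 active means inhibition above about 55%, limit read from the data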
COUP-TFII inh – NR2F2 transcriptional activity inhibitors, primary screen, cell-based, luciferase reporter, HEK293T, luminescence | COUP transcription factor 2 (Homo sapiens), P24468 | HEK293T NGFI-A luciferase reporter | inhibition, % at 8.6 µM | hit rate 0.7% among 370,000;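 active means inhibition above a per-plate cutoff, mean inhibition of test wells between control levels plus 3 SD, cut at about 38% in these data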;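 further: cells cotransfected with COUP-TFII expression vector driving the NGFI-A reporter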
NCOA3 inh – SRC3 coactivator transcriptional activity inhibitors, primary screen, cell-based, luminescence; AID 588352, 2011; HEK293 GAL4-SRC3 luciferase reporter; inhibition, % at 3.6 µM; hit rate 0.17% among 360,000; Nuclear receptor coactivator 3 (Homo sapiens), Q9Y6Q9;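 active means inhibition above a per-campaign cutoff, the mean of all compounds plus 3 SD, cut at about 60% in these data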;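 further: higher means less SRC3-driven luciferase light from the GAL4 reporter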
SRC1 inh – SRC1 coactivator transcriptional activity inhibitors, primary screen, cell-based, luminescence; HEK293 GAL4-SRC1 luciferase reporter; inhibition, % at 3.6 µM; hit rate 0.12% among 360,000; AID 588354, 2011;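 active means inhibition above the campaign mean plus 3 SD, with each screening campaign given its own cutoff, cut at about 60% in these data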
Target sequence (Q15788 whole entry, looked up, the tested form may be a part): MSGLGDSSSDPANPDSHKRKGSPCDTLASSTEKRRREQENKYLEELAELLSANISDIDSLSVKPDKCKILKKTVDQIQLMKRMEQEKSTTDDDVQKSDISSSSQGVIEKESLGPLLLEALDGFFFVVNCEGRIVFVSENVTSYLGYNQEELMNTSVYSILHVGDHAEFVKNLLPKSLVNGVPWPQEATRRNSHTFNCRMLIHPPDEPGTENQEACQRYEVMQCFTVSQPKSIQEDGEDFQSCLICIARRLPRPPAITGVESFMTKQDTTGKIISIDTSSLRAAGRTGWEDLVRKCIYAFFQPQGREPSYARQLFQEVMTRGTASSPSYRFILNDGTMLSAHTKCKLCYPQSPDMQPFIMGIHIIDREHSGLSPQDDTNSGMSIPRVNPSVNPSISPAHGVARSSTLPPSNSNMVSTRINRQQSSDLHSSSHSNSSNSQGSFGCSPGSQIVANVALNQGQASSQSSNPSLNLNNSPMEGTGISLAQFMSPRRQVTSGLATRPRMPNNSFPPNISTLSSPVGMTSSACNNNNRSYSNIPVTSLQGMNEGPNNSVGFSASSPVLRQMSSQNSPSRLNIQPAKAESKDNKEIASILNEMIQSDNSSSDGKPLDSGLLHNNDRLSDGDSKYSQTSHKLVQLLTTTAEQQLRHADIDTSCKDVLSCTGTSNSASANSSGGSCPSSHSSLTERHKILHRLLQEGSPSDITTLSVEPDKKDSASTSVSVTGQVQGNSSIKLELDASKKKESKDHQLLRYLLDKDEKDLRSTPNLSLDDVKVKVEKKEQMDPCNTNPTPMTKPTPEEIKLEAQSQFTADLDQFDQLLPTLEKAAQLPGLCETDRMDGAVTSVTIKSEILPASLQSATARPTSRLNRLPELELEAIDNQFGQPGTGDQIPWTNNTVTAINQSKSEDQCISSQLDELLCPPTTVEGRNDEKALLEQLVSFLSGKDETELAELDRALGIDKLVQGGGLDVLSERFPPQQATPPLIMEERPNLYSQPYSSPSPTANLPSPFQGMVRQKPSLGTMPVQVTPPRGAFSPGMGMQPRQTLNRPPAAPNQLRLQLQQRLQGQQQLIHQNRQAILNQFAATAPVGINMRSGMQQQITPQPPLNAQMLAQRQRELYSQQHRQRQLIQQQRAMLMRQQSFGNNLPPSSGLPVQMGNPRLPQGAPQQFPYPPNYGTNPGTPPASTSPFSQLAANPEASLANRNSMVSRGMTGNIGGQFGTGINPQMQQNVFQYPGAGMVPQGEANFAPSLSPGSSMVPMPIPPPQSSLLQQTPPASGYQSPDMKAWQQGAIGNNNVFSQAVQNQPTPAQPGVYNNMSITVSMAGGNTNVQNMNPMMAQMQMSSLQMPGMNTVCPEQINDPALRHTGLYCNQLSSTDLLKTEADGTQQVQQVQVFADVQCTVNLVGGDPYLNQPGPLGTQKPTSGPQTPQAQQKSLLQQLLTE
NCOA2 inhibitor – inhibition of GAL4-SRC2 driven luciferase reporter, primary screen, SRC2 inhibitor project, cell-based, luminescence; AID 651957, 2012; HEK293 GAL4-SRC2 luciferase reporter; inhibition, % at 9 µM; hit rate 0.17% among 370,000; Nuclear receptor coactivator 2 (Homo sapiens), Q15596;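 active means inhibition above the mean inhibition of all tested compounds plus 3 SD, set per campaign, cut at about 52% in these data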
Gli-Sufu confirm – Gli-SUFU pathway antagonists, confirmation, single concentration, luciferase luminescence, Sufu-KO-LIGHT cells | shares compounds with Gli-Sufu block | Gli luciferase reporter | inhibition, % at 5 µM | hit rate 40% among 2,500 | AID 602428, 2012;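 active means mean inhibition at 5 µM reaching about 45%, limit read from the data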
Gli cytotox – cytotoxicity in Sufu-KO-LIGHT cells, confirmation, cytotoxicity control for Gli-SUFU antagonist project, cell-based, ATP luminescence, single concentration. shares compounds with Gli-Sufu block. cytotoxicity, % at 5 µM. hit rate 32% among 2,500. AID 651994, 2013;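 active means mean cytotoxicity at 5 µM above about 25%, limit read from the data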;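 further: cells exposed to compound overnight for roughly 16 to 18 hours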
Wnt3a counter – Wnt3a reporter signal inhibition, confirmation, counter-screen for Gli-SUFU antagonist project, Wnt-LIGHT cells, luminescence, single concentration; shares compounds with Gli-Sufu block; hit rate 20% among 2,500; Wnt3a-driven luciferase reporter; inhibition, % at 6.25 µM;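 active means mean inhibition above about 25%, limit read from the data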
Gal4-VP16 ctr – Gal4-VP16 luciferase reporter inhibitors, counter-screen for COUP-TFII antagonist project, cell-based, luminescence, HEK293. hit rate 25% among 2,500. AID 687007, 2013. shares compounds with COUP-TFII inh. inhibition, % at 8.5 µM; in the data active means inhibition above about 13%
COUP-TFII conf – NR2F2 transcriptional activity inhibitors, confirmation, cell-based, luciferase reporter, HEK293, triplicate. shares compounds with COUP-TFII inh. HEK293 NGFI-A luciferase reporter, luminescence. inhibition, % at 8.5 µM. hit rate 45% among 2,500. AID 687008, 2013;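 active means mean inhibition over three repeats above a set limit taken from the earlier primary screen, cut at about 38% in these data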
A number is an active result; . = inactive; / = not tested or not shown; ! = not confirmed by another sample. A selection: hits, their analogues and other compounds. The true share with any hit is near 1.3%.

SMILES | NR5A2 inv ag | Gli-Sufu block | COUP-TFII inh | NCOA3 inh | SRC1 inh | NCOA2 inhibitor | Gli-Sufu confirm | Gli cytotox | Wnt3a counter | Gal4-VP16 ctr | COUP-TFII conf
COC(=O)C1CN(Cc2ccccc2)CCS(=O)(=O)N1Cc1cn(Cc2ccc(Cl)cc2)nn1 (stereo not drawn) | / | / | . | / | / | . | / | / | / | / | /
COc1ccc(-c2cn(-c3ccc(OC)cc3)c3[n+]2-c2ccccc2CC3)cc1 | . | 88 | 62 | 69 | . | . | 91 | 46 | 26 | . | 55
CC(=O)c1cnc(N2CCCCC2)nc1C | . | 56 | . | . | . | . | . | 29 | . | / | /
O=C1/C(=C\c2ccccc2)SC(=S)N1CCC(=O)N1CCCCC1CCO (stereo not drawn) | . | . | . | . | . | . | / | / | / | / | /
Cc1ccc(S(=O)(=O)NCc2ccncc2)c(C)c1C | . | 75.8 | 68.4 | . | . | . | 73.8 | 27.5 | 37.5 | . | 56.8
COc1cc(C[C@@H]2C(=O)OC[C@H]2Cc2ccc(OC)c(OC)c2)ccc1O | . | 65.9 | 69.5 | . | . | . | 57.3 | 31.5 | 31.8 | . | 56.6
COc1cc2ncnc(NCCc3ccccc3)c2cc1OC | . | 60 | . | . | . | . | . | . | . | / | /
COc1ccc(NS(=O)(=O)c2ccc(N3CCCCC3)c(N)c2)cc1 | . | 58 | 56 | . | . | . | 73 | 27 | . | . | 43
C[n+]1c2n(c3ccccc31)N=C(c1ccc(Cl)cc1)CS2 | . | 61 | 54 | . | . | . | 66 | 37 | . | . | .
C=CCNC(=O)CN(C(=O)Cc1cccc(OC(F)(F)F)c1)c1cccc(Br)c1 | / | / | . | / | / | . | / | / | / | / | /
CS(=O)(=O)N(CC(=O)N1CCCCCC1)c1ccc(Cl)cc1 | . | . | . | . | . | . | / | / | / | / | /
Cc1ccc(C23CC4CC(CC(NC(=O)NN)(C4)C2)C3)cc1 | . | . | . | . | . | . | . | . | . | / | /
C(=NN1CCCCCC1)c1ccc2ccccc2n1 | 91 | 68 | 95 | 90 | 88 | 84 | 89 | 73 | 106 | 89 | 104
O=S1(=O)CC2c3ccccc3CCN2CN1Cc1ccc(F)cc1 (stereo not drawn) | / | / | . | / | / | . | / | / | / | / | /
CN(Cc1nccs1)C(=O)c1cc(COc2cccc3cnccc23)on1 | . | 58 | 54 | . | . | . | . | . | . | . | 47
CC(NCc1ccco1)C(=O)N1CCN(c2ccc(F)cc2)CC1 (stereo not drawn) | / | / | . | / | / | . | / | / | / | / | /
C=CCN=C1NC(c2ccccc2C(F)(F)F)C(C(=O)OC)=C(C)N1Cc1cccc(C(F)(F)F)c1 (stereo not drawn) | / | / | . | / | / | . | / | / | / | / | /
COCCn1c(SCCCc2ccccc2)nc2c1c(=O)[nH]c(=O)n2C | . | . | . | . | . | . | / | / | / | / | /
O=C(Nc1ccc(Br)cc1)c1ccc(F)c(S(=O)(=O)NCc2cccs2)c1 | . | . | 72 | . | . | . | 52 | 43 | . | . | 56
Cc1ccc2c(c1)S/C(=C/c1ccc[n+](C)c1)N2CCO | . | 55.1 | . | . | . | . | . | . | . | / | /
Cc1ccn(CCSCC(=O)O)n1 | . | . | . | . | . | . | . | . | . | / | /
CC(C)c1ccccc1-n1c(SCC(=O)N2CCc3ccccc3C2)nc2ccccc2c1=O | . | . | . | . | . | . | / | / | / | / | /
Cc1ccc(NCC(=O)Nc2cccc(S(=O)(=O)N(C)C)c2)cc1S(=O)(=O)N1CCCCCC1 | . | . | 49.1 | . | . | . | . | . | . | . | .
CCCCN(C(C)=O)c1ccc2c(c1)C1CC2CCN1C(=O)OCc1ccccc1 (stereo not drawn) | . | 56.4 | 54.8 | . | . | . | 64.2 | 31.3 | . | . | 38.6
N=c1c2c(n(Cc3ccc(F)cc3)c3c1CCC3)CCCC2 | . | 66.1 | 39.2 | . | . | . | 69.4 | . | . | . | .
SMILES | NR5A2 inv ag | Gli-Sufu block | COUP-TFII inh | NCOA3 inh | SRC1 inh | NCOA2 inhibitor | Gli-Sufu confirm | Gli cytotox | Wnt3a counter | Gal4-VP16 ctr | COUP-TFII conf
O=C(NC1CCCCN(Cc2ccc(Cl)cc2)C1=O)c1cccs1 (stereo not drawn) | / | / | . | / | / | . | / | / | / | / | /
CCN1CCN(/C=N/c2nc3c(s2)CCCC3)CC1 | . | . | 50.5 | . | . | . | 69.7 | . | 80.3 | 25.1 | 55.1
COc1ccc(CCN(C)C(=O)Cc2ccc(-c3ccccc3)cc2)cc1OC | . | 59.6 | 48.1 | . | . | . | . | . | . | . | .
S=c1[nH]nc(-c2n[nH]c3c2CCC3)n1N=Cc1ccc(OCc2ccccc2)cc1 | / | / | . | / | / | . | / | / | / | / | /
CN1CCN(/C=N/c2sc3c(c2C#N)CCCCC3)CC1 | . | 80 | . | . | . | . | . | . | . | / | /
CCOC(=O)[C@]12CCCC=C1N(CCCOC)C(=O)[C@@H]2CC(=O)NCc1ccc(OC)c(OC)c1 | / | / | . | / | / | . | / | / | / | / | /
O=C(Nc1ccncc1)c1ccc(-c2ccccc2)cc1 | . | 57.8 | 62.0 | . | . | . | 55.0 | . | . | . | .
c1ccc2c3c([nH]c2c1)C1(CCCCC1)NCC3 | . | . | . | . | . | . | / | / | / | / | /
Cc1ccc(-c2c[n+]3c(n2-c2ccccc2)SCC3)cc1 | . | 83.7 | 64.9 | . | . | . | 82.8 | . | 38.3 | . | .
Cc1ccc(-c2cn(-c3ccccc3)c3[n+]2CCCS3)cc1 | . | 83.0! | 54.6 | . | . | . | 87.4 | 44.5 | 45.0 | . | 39.0!
